Molecules are shown by their SMILES.

What is called residual activity is the signal under treatment as a percentage of the control signal.

Assay [1] deals with T1, Serine/threonine-protein kinase TBK1 (Homo sapiens) (UniProt Q9UHD2).
T1 sequence (whole entry): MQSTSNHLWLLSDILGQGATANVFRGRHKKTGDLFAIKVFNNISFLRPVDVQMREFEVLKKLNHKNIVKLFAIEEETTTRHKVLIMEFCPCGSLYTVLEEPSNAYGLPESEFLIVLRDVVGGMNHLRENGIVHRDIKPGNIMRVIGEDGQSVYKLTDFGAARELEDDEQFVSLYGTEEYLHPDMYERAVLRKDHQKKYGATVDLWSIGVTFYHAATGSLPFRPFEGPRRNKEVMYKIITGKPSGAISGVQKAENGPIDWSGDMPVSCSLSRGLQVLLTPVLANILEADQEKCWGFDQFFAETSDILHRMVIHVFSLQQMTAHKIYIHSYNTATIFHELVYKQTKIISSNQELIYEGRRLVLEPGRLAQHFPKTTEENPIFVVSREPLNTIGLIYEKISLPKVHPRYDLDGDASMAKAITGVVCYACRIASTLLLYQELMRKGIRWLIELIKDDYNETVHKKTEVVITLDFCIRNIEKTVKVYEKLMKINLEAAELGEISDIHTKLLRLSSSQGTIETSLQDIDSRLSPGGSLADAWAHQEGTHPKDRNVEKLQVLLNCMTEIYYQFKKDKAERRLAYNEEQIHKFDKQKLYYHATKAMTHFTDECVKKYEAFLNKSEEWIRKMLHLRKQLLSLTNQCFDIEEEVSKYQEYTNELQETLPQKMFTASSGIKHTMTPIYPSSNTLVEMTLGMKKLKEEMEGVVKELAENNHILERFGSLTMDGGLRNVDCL
Conditions: at 10 µM.

Assay [2] deals with T2, TGF-beta receptor type-1 (Homo sapiens) (UniProt P36897).
T2 sequence (whole entry): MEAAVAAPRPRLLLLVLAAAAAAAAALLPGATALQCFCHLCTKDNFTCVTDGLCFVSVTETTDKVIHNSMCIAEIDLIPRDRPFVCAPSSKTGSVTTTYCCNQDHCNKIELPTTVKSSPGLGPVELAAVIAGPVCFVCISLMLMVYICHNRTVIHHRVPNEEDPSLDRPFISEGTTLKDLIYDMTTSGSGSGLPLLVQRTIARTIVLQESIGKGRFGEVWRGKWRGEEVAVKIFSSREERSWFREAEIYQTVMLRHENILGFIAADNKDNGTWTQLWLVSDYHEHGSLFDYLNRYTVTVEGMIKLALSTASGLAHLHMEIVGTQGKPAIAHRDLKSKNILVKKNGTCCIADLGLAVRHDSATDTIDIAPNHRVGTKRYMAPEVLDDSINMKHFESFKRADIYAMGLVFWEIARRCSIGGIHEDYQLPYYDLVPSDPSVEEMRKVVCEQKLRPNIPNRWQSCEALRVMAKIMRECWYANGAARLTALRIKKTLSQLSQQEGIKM
The note with it: at 1 µM.

In assay [3] the target is T2, TGF-beta receptor type-1 (Homo sapiens). Conditions: at 10 µM.
The target in assay [4] is Insulin-like growth factor 1 receptor (Homo sapiens) (UniProt P08069). Conditions: at 1 µM.
Chain of Insulin-like growth factor 1 receptor (Homo sapiens) (P08069 31-736 limits assumed): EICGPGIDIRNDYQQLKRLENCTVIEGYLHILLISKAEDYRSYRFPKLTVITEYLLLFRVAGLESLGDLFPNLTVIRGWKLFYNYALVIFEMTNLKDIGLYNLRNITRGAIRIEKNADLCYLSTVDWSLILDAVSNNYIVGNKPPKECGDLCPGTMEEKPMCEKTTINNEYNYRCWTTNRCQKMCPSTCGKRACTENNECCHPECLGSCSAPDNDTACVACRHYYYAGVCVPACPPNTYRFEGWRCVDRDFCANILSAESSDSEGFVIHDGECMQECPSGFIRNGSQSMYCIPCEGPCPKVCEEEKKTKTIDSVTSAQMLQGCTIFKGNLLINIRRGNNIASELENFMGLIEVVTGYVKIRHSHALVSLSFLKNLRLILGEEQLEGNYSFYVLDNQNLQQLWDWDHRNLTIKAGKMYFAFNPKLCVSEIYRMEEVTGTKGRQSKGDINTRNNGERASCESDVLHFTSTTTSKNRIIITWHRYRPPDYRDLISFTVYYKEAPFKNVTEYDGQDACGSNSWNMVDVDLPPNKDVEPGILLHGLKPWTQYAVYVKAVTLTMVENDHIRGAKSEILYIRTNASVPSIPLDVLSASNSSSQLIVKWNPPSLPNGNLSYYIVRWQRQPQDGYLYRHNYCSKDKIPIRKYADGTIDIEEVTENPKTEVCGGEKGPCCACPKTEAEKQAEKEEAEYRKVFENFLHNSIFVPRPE
Chain of Insulin-like growth factor 1 receptor (Homo sapiens) (P08069 741-1367 limits assumed): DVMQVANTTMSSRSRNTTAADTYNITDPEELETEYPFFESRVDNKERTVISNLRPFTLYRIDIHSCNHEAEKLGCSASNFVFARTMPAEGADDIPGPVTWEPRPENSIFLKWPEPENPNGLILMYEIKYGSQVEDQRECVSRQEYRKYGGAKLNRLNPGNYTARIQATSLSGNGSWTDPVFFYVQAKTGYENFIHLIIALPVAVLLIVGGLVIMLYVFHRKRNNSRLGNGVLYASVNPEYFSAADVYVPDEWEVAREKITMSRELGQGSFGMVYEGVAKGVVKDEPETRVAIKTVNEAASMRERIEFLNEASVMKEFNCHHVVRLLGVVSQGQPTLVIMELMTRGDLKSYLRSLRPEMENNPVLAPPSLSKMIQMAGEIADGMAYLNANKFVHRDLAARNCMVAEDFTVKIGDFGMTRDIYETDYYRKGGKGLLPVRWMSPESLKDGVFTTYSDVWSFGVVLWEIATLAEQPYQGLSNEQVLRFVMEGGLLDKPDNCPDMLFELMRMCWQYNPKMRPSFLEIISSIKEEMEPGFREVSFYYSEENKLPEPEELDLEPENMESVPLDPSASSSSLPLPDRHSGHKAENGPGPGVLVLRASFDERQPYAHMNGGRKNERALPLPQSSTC
In assay [5] the target is T3, Inhibitor of nuclear factor kappa-B kinase subunit alpha (Homo sapiens) (UniProt O15111).
T3 sequence (whole entry): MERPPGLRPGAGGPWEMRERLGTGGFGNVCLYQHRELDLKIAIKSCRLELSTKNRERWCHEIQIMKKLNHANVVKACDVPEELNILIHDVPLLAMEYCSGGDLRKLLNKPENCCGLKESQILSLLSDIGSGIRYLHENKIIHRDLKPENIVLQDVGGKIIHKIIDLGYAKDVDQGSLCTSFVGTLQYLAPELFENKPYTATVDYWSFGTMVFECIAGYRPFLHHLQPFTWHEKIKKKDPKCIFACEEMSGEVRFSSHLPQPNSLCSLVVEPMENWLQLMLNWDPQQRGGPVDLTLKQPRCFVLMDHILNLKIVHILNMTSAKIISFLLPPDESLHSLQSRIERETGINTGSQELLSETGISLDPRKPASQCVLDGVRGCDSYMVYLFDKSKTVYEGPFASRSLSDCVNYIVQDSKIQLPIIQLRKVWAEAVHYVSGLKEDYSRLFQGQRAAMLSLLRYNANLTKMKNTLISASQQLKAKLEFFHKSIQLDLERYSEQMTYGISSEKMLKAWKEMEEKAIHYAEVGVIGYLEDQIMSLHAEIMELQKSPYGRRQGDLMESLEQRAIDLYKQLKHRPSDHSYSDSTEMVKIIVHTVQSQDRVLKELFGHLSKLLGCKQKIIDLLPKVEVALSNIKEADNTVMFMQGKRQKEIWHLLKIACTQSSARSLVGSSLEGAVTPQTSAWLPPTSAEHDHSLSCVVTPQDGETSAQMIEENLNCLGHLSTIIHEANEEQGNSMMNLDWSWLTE
Conditions: at 1 µM.

In assay [6] the target is T3, Inhibitor of nuclear factor kappa-B kinase subunit alpha (Homo sapiens). Conditions: at 10 µM.
In assay [7] the target is T4, Inhibitor of nuclear factor kappa-B kinase subunit beta (Homo sapiens) (UniProt O14920).
T4 sequence (whole entry): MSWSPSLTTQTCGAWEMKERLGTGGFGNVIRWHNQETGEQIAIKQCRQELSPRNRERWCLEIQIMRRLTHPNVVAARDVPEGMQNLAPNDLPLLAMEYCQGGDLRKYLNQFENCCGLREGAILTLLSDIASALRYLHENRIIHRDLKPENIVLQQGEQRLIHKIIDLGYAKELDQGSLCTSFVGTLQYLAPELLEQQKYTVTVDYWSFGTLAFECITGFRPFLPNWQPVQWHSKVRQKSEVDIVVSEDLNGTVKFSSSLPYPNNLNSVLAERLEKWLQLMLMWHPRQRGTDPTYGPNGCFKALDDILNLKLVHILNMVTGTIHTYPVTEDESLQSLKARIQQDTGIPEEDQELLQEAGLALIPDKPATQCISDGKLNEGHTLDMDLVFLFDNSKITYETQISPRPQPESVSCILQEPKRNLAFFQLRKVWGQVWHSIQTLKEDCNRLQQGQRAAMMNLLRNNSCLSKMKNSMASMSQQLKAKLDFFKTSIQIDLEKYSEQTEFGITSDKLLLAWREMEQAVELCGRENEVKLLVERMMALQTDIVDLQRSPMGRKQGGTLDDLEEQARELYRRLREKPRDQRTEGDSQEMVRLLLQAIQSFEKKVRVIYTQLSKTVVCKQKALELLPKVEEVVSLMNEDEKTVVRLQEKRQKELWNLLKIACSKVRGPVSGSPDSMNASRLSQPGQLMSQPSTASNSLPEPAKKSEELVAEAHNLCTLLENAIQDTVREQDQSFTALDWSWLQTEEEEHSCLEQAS
The note with it: at 1 µM.

Assay [8] addresses T4, Inhibitor of nuclear factor kappa-B kinase subunit beta (Homo sapiens). Conditions: at 10 µM.
The target in assay [9] is Insulin-like growth factor 1 receptor (Homo sapiens) (UniProt P08069). Conditions: at 10 µM.
The target in assay [10] is Insulin receptor (Homo sapiens) (UniProt P06213). The note with it: at 1 µM.
Chain of Insulin receptor (Homo sapiens) (P06213 28-758 limits assumed): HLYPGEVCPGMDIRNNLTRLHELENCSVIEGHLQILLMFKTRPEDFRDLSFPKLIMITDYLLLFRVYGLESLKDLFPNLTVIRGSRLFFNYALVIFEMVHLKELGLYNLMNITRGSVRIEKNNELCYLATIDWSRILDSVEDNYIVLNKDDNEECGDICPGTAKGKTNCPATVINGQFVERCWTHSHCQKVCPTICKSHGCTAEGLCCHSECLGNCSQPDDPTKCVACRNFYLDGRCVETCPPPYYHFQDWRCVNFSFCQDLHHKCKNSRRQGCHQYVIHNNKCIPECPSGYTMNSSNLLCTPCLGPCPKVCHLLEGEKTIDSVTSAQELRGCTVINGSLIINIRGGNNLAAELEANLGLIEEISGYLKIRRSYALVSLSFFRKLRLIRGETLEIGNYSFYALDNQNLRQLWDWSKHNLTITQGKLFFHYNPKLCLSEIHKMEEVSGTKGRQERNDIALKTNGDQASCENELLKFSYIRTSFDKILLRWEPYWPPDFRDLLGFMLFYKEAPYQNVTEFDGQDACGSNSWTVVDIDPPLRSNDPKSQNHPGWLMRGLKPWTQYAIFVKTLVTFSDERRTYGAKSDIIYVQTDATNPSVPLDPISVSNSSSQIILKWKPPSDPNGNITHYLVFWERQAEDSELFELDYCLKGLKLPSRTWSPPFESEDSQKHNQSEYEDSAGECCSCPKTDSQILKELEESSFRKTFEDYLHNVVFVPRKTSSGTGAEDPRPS
Chain of Insulin receptor (Homo sapiens) (P06213 763-1382 limits assumed): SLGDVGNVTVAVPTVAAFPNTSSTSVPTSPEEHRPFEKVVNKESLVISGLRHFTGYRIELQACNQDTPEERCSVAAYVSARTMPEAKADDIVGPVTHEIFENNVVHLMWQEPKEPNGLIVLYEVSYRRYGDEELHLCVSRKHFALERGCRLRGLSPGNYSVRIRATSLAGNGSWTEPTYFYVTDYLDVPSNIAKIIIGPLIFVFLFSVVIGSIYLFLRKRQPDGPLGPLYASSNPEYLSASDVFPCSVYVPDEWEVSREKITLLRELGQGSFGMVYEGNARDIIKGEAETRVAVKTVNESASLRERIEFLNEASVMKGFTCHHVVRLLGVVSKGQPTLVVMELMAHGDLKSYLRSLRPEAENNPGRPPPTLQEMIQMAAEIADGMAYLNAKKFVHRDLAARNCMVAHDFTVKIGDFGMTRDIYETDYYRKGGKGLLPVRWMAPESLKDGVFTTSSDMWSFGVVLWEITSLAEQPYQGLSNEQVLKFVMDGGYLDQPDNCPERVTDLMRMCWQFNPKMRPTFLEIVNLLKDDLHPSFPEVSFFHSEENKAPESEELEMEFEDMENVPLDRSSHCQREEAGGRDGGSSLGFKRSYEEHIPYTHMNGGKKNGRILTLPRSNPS

Consider `CN(C)CCCn1cc(C2=C(c3c[nH]c4ccccc34)C(=O)NC2=O)c2ccccc21`, for which the residual activity in assay [1] was determined as 22%; in [2] it was 91%; in assay [3], 71%; in assay [4], 110%; in assay [5], 101%; in assay [6], 58%. Besides, the residual activity in assay [7] is 104%; in assay [8] it was 82%.
For the molecule `N#CC(C#N)=C(N)/C(C#N)=C/c1ccc(O)cc1`, the residual activity in assay [1] is 72%; in assay [2] it was 91%; in assay [3], 91%; in assay [5] it was 96%; in [6], 92%; in [7] it was 99%. Further, the residual activity in assay [8] was 93%.
For the molecule `CO[C@@H]1[C@H](N(C)C(=O)c2ccccc2)C[C@H]2O[C@]1(C)n1c3ccccc3c3c4c(c5c6ccccc6n2c5c31)C(=O)NC4`, the residual activity in [1] worked out at 1%; in [2], 85%; in assay [4] it was 92%; in [9] it was 84%; in assay [5] it was 101%; in assay [6], 91%. Moreover, the residual activity in [8] stood at 84%; in assay [10], 87%.
As for `CC(=O)c1ccc(N2CCOCC2)cc1O`, the residual activity in [1] came to 70%; in [2] it was 83%; in [3], 90%; in assay [7], 104%; in [8], 102%.
Regarding `O=C1NC(=O)c2cc(Nc3ccc(F)cc3)c(Nc3ccc(F)cc3)cc21`, the residual activity in assay [1] worked out at 54%; in assay [2], 78%; in assay [3], 76%; in assay [4], 90%; in [9], 77%; in assay [5], 111%. For the same molecule, the residual activity in assay [6] is 113%; in assay [7], 108%; in assay [8], 95%; in assay [10], 115%.
For `COc1cccc(-c2cc(=O)c3ccccc3o2)c1N`, the residual activity was found to be 95% in assay [1]; 104% in assay [2]; 93% in assay [3]; 93% in assay [4]; 97% in assay [9]; 105% in assay [5]. Besides, the residual activity in [6] was 97%; in assay [7] it was 125%; in assay [8] it was 109%; in assay [10] it was 109%.
On to `Cc1cncc2cccc(S(=O)(=O)N3CCCN(C(=O)CN)C[C@H]3C)c12`, for which the residual activity in assay [1] was determined as 55%; in assay [2], 78%; in assay [3], 86%; in [5], 93%.
Turning to `Cc1ccc(S(=O)(=O)/C=C/C#N)cc1`, the residual activity in [1] is 81%; in assay [2], 98%; in assay [3], 81%; in assay [4], 88%; in assay [9], 98%; in assay [5], 100%. In addition, the residual activity in assay [6] came out at 100%; in [7], 108%; in assay [8], 107%; in [10], 94%.
Consider `CO[C@H]1C[C@@H]2CC[C@@H](C)[C@@](O)(O2)C(=O)C(=O)N2CCCC[C@H]2C(=O)O[C@H]([C@H](C)C[C@@H]2CC[C@@H](O)[C@H](OC)C2)CC(=O)[C@H](C)/C=C(\C)[C@@H](O)[C@@H](OC)C(=O)[C@H](C)C[C@H](C)/C=C/C=C/C=C/1C`, for which the residual activity is 55% in assay [1]; 82% in assay [2]; 78% in assay [3]; 96% in assay [4]; 74% in assay [9]; 121% in [5]. For the same molecule, the residual activity in [6] stood at 148%; in assay [7], 104%; in assay [8], 124%; in [10], 107%.
Regarding `CCN(CC)CCCCN1c2ccccc2Oc2ccc(Cl)cc21`, the residual activity amounted to 82% in assay [1]; 84% in [2]; 105% in assay [3]; 107% in [4]; 104% in assay [9]; 97% in [5]. The residual activity was 102% in [6], 112% in assay [7], 105% in [8] and 114% in [10].
Regarding `Cc1ccc(NC2=CC(=O)c3sc(C)nc3C2=O)cc1`, the residual activity in assay [1] was determined as 74%; in assay [2], 90%; in assay [3] it was 83%; in assay [4], 95%; in assay [9], 92%; in assay [5], 107%. Also, the residual activity in [6] is 103%; in assay [7] it was 106%; in [8] it was 98%; in assay [10], 95%.
As for `O=C(O)c1ccc2c3c1cccc3c(=O)n1c3ccccc3nc21`, the residual activity in assay [1] was found to be 4%; in [2] it was 111%; in assay [3], 102%; in assay [4] it was 113%; in [9], 107%; in [5], 109%. Further, the residual activity worked out at 106% in [6], 112% in assay [7], 93% in assay [8] and 117% in assay [10].
Turning to `N#CCCc1ccc2c(c1)-c1[nH]c3ccc([N+](=O)[O-])cc3c1CC(=O)N2`, the residual activity in [1] came to 13%; in [2], 73%; in [3] it was 28%; in assay [10] it was 118%.
On to `Cc1nc(-c2ccccc2)c(-c2ccncc2)o1`, for which the residual activity in assay [1] came to 88%; in [2], 116%; in [3], 100%; in assay [4], 107%; in [9], 116%; in [5], 109%. Further, the residual activity came to 101% in assay [6], 109% in [7], 82% in assay [8] and 117% in [10].
`c1ccc(-c2n[nH]c3c2oc2ccccc23)cc1`: the residual activity in [1] was 55%; in assay [2], 82%; in assay [3], 88%; in assay [5], 97%; in assay [6], 88%.
Take `COc1ccc(C(=O)Nc2sc3c(c2C(N)=O)CCCC3)cc1OC`: the residual activity was 71% in assay [1]; 71% in assay [2]; 92% in [3]; 87% in assay [4]; 88% in [9]; 113% in [6]. Further, the residual activity in [7] turned out to be 99%; in [8], 88%; in assay [10], 105%.
On to `CO[C@H]1[C@@H](OC)C[C@H](C)[C@@H](OC)C2=CC(=O)C=C(NC(=O)/C(C)=C/C=C/[C@H](OC)[C@@H](OC(N)=O)/C(C)=C/[C@@H]1C)C2=O`, for which the residual activity in assay [1] came to 69%; in assay [2] it was 99%; in assay [3], 89%; in assay [4] it was 106%; in assay [9], 96%; in assay [5] it was 85%. Moreover, the residual activity in assay [6] amounted to 113%; in [7], 111%; in assay [8], 107%; in [10], 109%.
As for `CNc1cc2c(Nc3cccc(Br)c3)ncnc2cn1`, the residual activity in [1] was 64%; in assay [2], 87%; in assay [3], 94%; in [4] it was 96%; in assay [9], 94%; in [5], 108%. Moreover, the residual activity turned out to be 101% in assay [6], 92% in assay [7], 76% in assay [8] and 91% in assay [10].
For the molecule `CCN(CC)C(=O)c1ccc(Nc2nc(OCC3CCCCC3)c3nc[nH]c3n2)cc1`, the residual activity in assay [1] came to 2%; in assay [2], 82%; in assay [3] it was 50%; in [4], 70%; in assay [9], 16%; in assay [7], 94%. For the same molecule, the results for the residual activity in assay [8] and in [10] were 69% and 95%, respectively.

These data come from ChEMBL document CHEMBL2218924, “A broad activity screen in support of a chemogenomic map for kinase signalling research and drug discovery” (Biochem J, 2013).
